Measles inh: inhibitors of measles virus growth in cells, primary screen, measles RdRp inhibitor project, cell-based, single point, HTS; infected Vero cells, GFP fluorescence, 64 h; stronger effect = lower value; z-score (test concentration not listed); 33,000 compounds, 0.1% hits; in the data active = z-score below about -3
An asterisk follows results filed as active. The full list was thinned out, with hits kept by preference.

For Clc1ccc(CSc2nc(NCC3CCCO3)c3ccccc3n2)cc1 (stereo not drawn) the results were Measles inh 0.12.
Screening CC(C)NS(=O)(=O)c1cccc2nonc12 returned Measles inh 0.85.
CCn1c2ccccc2c2cc(NC(=O)CN3CCN(S(=O)(=O)c4cccc([N+](=O)[O-])c4)CC3)ccc21 was read as Measles inh -1.4.
For CC(C)CSc1oc(-c2cccs2)nc1S(=O)(=O)c1ccc(Cl)cc1 the results were Measles inh 0.84.
Screening COc1ccc(S(=O)(=O)N2CCCC2C(=O)Nc2ccc(S(=O)(=O)Nc3cc(C)on3)cc2)cc1 (stereo not drawn) returned Measles inh -0.68.
CCOc1cc(C(NC(=O)CC)c2cc([N+](=O)[O-])c3cccnc3c2O)ccc1O (stereo not drawn) was read as Measles inh -0.83.
Screening Cc1ccc(NC(=O)c2ccc(F)c(S(=O)(=O)N3CCC(C)CC3)c2)cc1F returned Measles inh 0.26.
Screening Cc1cccc(Nc2nc(-c3ccccc3)c(CC(=O)O)s2)c1C returned Measles inh -0.14.
Screening CC(C)(C)c1ccc2c(c1)N(CC(=O)NC1CCCCCC1)C(=O)CO2 returned Measles inh 1.1.
COc1ccc(C=C2c3cc(C)ccc3-c3ncccc32)cc1 was read as Measles inh -0.22.
`O=C1CSC(c2ccccc2[N+](=O)[O-])N1c1cccc(C(F)(F)F)c1` (stereo not drawn) gave Measles inh 0.42.
Cc1ccccc1OCCn1c(SCC(N)=O)nc2ccccc21 was read as Measles inh 1.5.
O=C(c1ccccc1)N1CCN(CC(O)COc2ccc([N+](=O)[O-])cc2)CC1 (stereo not drawn) was read as Measles inh 1.
Screening CC(=O)NC(c1ccccc1)c1cc(Cl)c2cccnc2c1O (stereo not drawn) returned Measles inh -0.77.
CCc1ccccc1NS(=O)(=O)c1ccc2[nH]cc(C(=O)NC3CCCC3)c(=O)c2c1 was read as Measles inh -0.66.
`Cc1c(C(=O)N(C)C)sc2c1c(=O)n(-c1ccc(Cl)cc1)c(=O)n2CC(=O)N1CCN(c2ccccc2)CC1` gave Measles inh -1.1.
For CCN(CC)CCn1c(=S)[nH]c2cc(C(=O)NCC3CCCO3)ccc2c1=O (stereo not drawn) the results were Measles inh -1.7.
Screening Cc1cc(N2CCN(C)CC2)nc2ccc(NC(=O)c3cccc(C(F)(F)F)c3)cc12 returned Measles inh 0.66.
For COc1ccccc1-n1c(-c2nn(C)c(C)c2Cl)n[nH]c1=S the results were Measles inh -0.68.
O=C(NC1CCCCCC1)c1c[nH]c2ccc(S(=O)(=O)N3CCc4ccccc43)cc2c1=O was read as Measles inh -3.2*.
Screening COc1ccc(C2CC(c3c(-c4ccccc4)c4cc(Cl)ccc4[nH]c3=O)=NN2C(=O)CCC(=O)O)cc1 (stereo not drawn) returned Measles inh -0.07.
O=S(=O)(Nc1ccc(Cl)cc1)c1cnc[nH]1 was read as Measles inh -3.5*.
For COc1ccc(Cc2nc(C)cc(Cl)n2)cc1Cl the results were Measles inh -3.8*.
`CC1CCCC(NC(=O)CCCn2c(=S)[nH]c3ccc(Br)cc3c2=O)C1C` (stereo not drawn) gave Measles inh -0.69.
`Cc1cc(N2CCN(C)CC2)nc2ccc(NC(=O)Cc3cccc(C(F)(F)F)c3)cc12` gave Measles inh -3.1*.
`O=C(C1CCCN(S(=O)(=O)c2cnc[nH]2)C1)N1CCc2ccccc21` (stereo not drawn) gave Measles inh -0.85.
For CCOc1ccc(S(=O)(=O)N2CCN(C34CC5CC(CC(C5)C3)C4)CC2)c2ccccc12 the results were Measles inh -0.2.
CCOC(=O)c1ccc(N2C(=O)C(Oc3ccc(Cl)cc3)C2c2ccc(OCC)cc2)cc1 (stereo not drawn) was read as Measles inh 0.42.
Screening O=[N+]([O-])c1ccc(-c2noc(CC3CCCCC3)n2)cc1 returned Measles inh 0.27.
Screening CCCCn1c(=S)[nH]c2cc3ccccc3cc2c1=O returned Measles inh 0.21.
Screening CC1CCN(S(=O)(=O)N2CCC(C(=O)NCc3ccccn3)CC2)CC1 returned Measles inh 0.27.
`O=S(=O)(Nc1cccc(C(F)(F)F)c1)c1cnc[nH]1` gave Measles inh 0.38.
`Fc1cccc(-c2nc3cc(N=Cc4ccc(Cl)cc4)ccc3o2)c1` gave Measles inh -1.4.
For CN1C(=O)c2ccccc2C(C(=O)NC2CCCC2)C1c1cn(C)c2ccccc12 (stereo not drawn) the results were Measles inh 0.38.
For CCOc1ccc(NC(=O)CN2C(=O)C3C4CCC(C4)C3C2=O)cc1 (stereo not drawn) the results were Measles inh -3.2*.
O=C(CCCC1=NS(=O)(=O)c2ccccc2N1)N1CCN(Cc2ccccc2)CC1 was read as Measles inh -0.47.
CC1CCC(C(=O)NC(C(=O)NCc2ccccn2)C(C)C)CC1 (stereo not drawn) was read as Measles inh -3.1*.
Screening O=C(Nc1ccc2c(c1)OCCO2)c1ccc(F)cc1 returned Measles inh 1.2.
`Cc1cccc(C)c1OCCCCCCN1CCOCC1` gave Measles inh -0.51.
Screening CCCCOc1ccc(N2C(=O)C3C4C=CC(C4)C3C2=O)cc1 (stereo not drawn) returned Measles inh -3.3*.
Screening CN(C)c1ccc(C2/C(=C(\O)c3ccc(Cl)cc3)C(=O)C(=O)N2Cc2ccccc2)cc1 (stereo not drawn) returned Measles inh -0.04.
COc1ccc(N2N=C(C(C)=O)N(c3ccccc3)C2c2ccc(N(C)C)cc2)cc1 (stereo not drawn) was read as Measles inh -0.79.
`O=C1CCC(=O)N1c1ccc(NCc2ccc(Cl)cc2)c([N+](=O)[O-])c1` gave Measles inh 0.77.
Screening CC(=O)c1ccc(N2CCN(C(=O)CCC3Nc4c5ccccc5nc(=S)n4C3=O)CC2)cc1 (stereo not drawn) returned Measles inh -0.26.
For Cc1cc(C)nc(NS(=O)(=O)c2ccc(Br)cc2)n1 the results were Measles inh -3.1*.
O=C1c2cc([N+](=O)[O-])cc3cc([N+](=O)[O-])cc(c23)C(=O)N1c1ccc(S(=O)(=O)NCc2ccccc2)cc1 was read as Measles inh 0.66.
Screening Cc1ccc(NC(=O)C2C3NC(=S)NC2(C)Oc2ccc(Br)cc23)c(C)c1 (stereo not drawn) returned Measles inh -3.3*.
`COc1ccc(OCc2nc(-c3cccc([N+](=O)[O-])c3)no2)cc1` gave Measles inh -0.89.
Screening CCOc1cccc2c1OC1(C)NC(=S)NC2C1C(=O)Nc1ccc(C)cc1C (stereo not drawn) returned Measles inh 0.33.
`O=C(O)c1ccc(N2C(=O)C3C4C=CC(C4)C3C2=O)cc1` (stereo not drawn) gave Measles inh 0.84.
Screening Cc1c(C2=NC(C)(C)CO2)cccc1[N+](=O)[O-] returned Measles inh 2.5.
`O=C(CCC1CCCC1)Nc1c2c(nn1-c1ccc([N+](=O)[O-])cc1)CSC2` gave Measles inh -0.95.
Screening O=c1[nH]c2ccc(Cl)cc2c(-c2ccccc2)c1SCCO returned Measles inh -0.29.
Screening O=c1c2c3c(sc2n2c(=S)[nH]nc2n1Cc1ccccc1)CCC3 returned Measles inh -0.75.
Screening CCN(c1ccccc1)S(=O)(=O)c1ccc2[nH]cc(C(=O)NC3CCCCC3)c(=O)c2c1 returned Measles inh -2.1.
Screening COc1ccccc1NS(=O)(=O)c1ccc(Cl)c(C(=O)Nc2cccc(C(=O)O)c2)c1 returned Measles inh 0.26.
